Test [1] is described as follows: Quantitative highthroughput screen to assess conditional lethalithy of P12 Ichikawa cells grown in Human Plasma-Like Medium with dialyzed fetal bovine serum (HPLM+ds) (AID 1963879). Further: nearly all actives have a fitted effect of over 35% in size. Further: potency means the concentration at half of the fitted maximal effect. On viability: series mostly up to about 46 µM. The settings on record: Potency: viability. A digest of the protocol: (§1)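 Each medium arm—HPLM with 10% dialyzed FBS, or RPMI1640 with 5 mM glucose and 10% untreated or dialyzed FBS—was screened against an 11-point, 3-fold compound titration for 48 h at 37 °C, with CellTiter-Glo luminescence as endpoint.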

The nature of test [2]: Quantitative highthroughput screen to assess conditional lethalithy of P12 Ichikawa cells grown in RPMI1640 with untreated serum (RPMI+s) (AID 1963881). Further: potency means the concentration at half of the fitted maximal effect; nearly all actives have a fitted effect of over 35% in size. The settings on record: Potency: viability. A digest of the protocol: as §1
Test [3] can be described thus: Quantitative highthroughput screen to assess conditional lethalithy of SEM cells grown in RPMI1640 with unreated serum (RPMI+s) (AID 1963883). Further: nearly all actives have a fitted effect of over 35% in size. Further: potency means the concentration at half of the fitted maximal effect.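 On viability: 100% = DMSO wells and 0% = empty wells without cells.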 In a few lines: as §1
Test [4] in a line: Cellular viability qHTS for adrenocortical cancer (ACC) cell line SW-13 (AID 1963989). Further: nearly all actives have a fitted effect of over 65% in size. Further: potency means the concentration at half of the fitted maximal effect.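 On activity (max response): cells grown in serum-free medium with ITS supplement; on the % scale 0 is the no-effect control and ±100 the full control effect.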 The conditions noted are these: SW-13 ACC cells viability, CellTiter-Glo, 48 h; activity (max response): active compounds read low. A digest of the protocol:
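Luminescent ATP read-out (CellTiter-Glo, 20 min at room temperature) measured metabolically competent SW-13 cells after 48 h compound treatment. Final concentrations spanned up to 46 uM; bortezomib served as positive control.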

The nature of test [5]: Cellular viability qHTS for adrenocortical cancer (ACC) cell line NCI-H295R (AID 1963990). Further: nearly all actives have a fitted effect of over 60% in size. Further: potency means the concentration at half of the fitted maximal effect.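 On activity change, negative = viability loss: 0% = DMSO only wells and -100% = full killing with cytotoxic reference compound.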 A digest of the protocol: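 IC50 and maximal efficacy derive from four-parameter logistic modelling of titration curves, with reads scaled between DMSO-only wells (0%) and doxorubicin hydrochloride (100% inhibition). Compounds spanned up to 46 uM over 48 h.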
Test [6] in a line: Quantitative highthroughput screen to assess conditional lethalithy of P12 Ichikawa cells grown in RPMI1640 with dialyzed fetal bovine serum (RPMI+ds) (AID 1963880). Further: nearly all actives have a fitted effect of over 35% in size. Further: potency means the concentration at half of the fitted maximal effect.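 On viability: 100% = DMSO wells and 0% = empty wells on each plate.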 The conditions noted are these: Potency: P12-Ichikawa viability. In a few lines: as §1
Test [7] can be described thus: Quantitative highthroughput screen to assess conditional lethalithy of SEM cells grown in Human Plasma-Like Medium with dialyzed fetal bovine serum (HPLM+ds) (AID 1963882). Further: nearly all actives have a fitted effect of over 35% in size. Further: potency means the concentration at half of the fitted maximal effect. On viability: series mostly up to about 46 µM. A digest of the protocol:
as §1

The nature of test [8]: Quantitative highthroughput screen to assess conditional lethalithy of SEM cells grown in RPMI1640 with dialyzed fetal bovine serum (RPMI+ds) (AID 1963884). In a few lines: as §1

Values joined by “and” are separate entries in the source; they are usually repeats but may differ in a detail not shown here. Equal entries are not always repeated. Records with an inconclusive call do not appear. Values without a mark were called inactive. Active and inactive are the calls of the source. The call rests on the fitted dose curve; in most records, active means well fitted curve in the direction sought with a large enough effect; inconclusive means small, poorly fitted or top-dose-only effect, or another doubt; inactive means no such curve, though single readings can be large; an effect the other way counts as inactive or inconclusive.

Regarding `COc1ccc2c(c1)CC[C@@H](CN(C)CC(=O)O)[C@H]2c1ccccc1`, the Potency in test [1], in test [2] and in test [3] was 2640 nM (active) in each case. The activity (max response) in test [4] was 12.6%. Besides, the Potency result in test [5] was “inactive”.
Consider `CC1=C(C)C(=O)C(C(CCCCCC(=O)O)c2ccccc2)=C(C)C1=O` (stereo not drawn), for which the Potency entry in test [1] was “inactive”. Further, in test [2], the Potency is 8330 nM (active). For the same compound, the activity (max response) in test [4] is 0.763% and -13.4%.
In the case of `CCC[C@H](NC(=O)C(C#N)=Cc1cccc(Br)n1)c1ccccc1`, in test [6], the Potency was 26400 nM (active).
In the case of `CN[C@H]1[C@@H](O[C@@H]2[C@H](O[C@@H]3[C@@H](O)[C@@H](O)[C@@H](N=C(N)N)[C@@H](O)[C@@H]3N=C(N)N)O[C@H](C)[C@@]2(O)C=O)O[C@@H](CO)[C@@H](O)[C@H]1O`, the Potency result in test [1], in test [6], in test [7], in test [3] and in test [8] was “inactive” throughout.
Regarding `Cc1c[nH]c(C=C2C(=O)Nc3ccccc32)c1CCC(=O)O`, the Potency in test [1] is 2640 nM (active); in test [7], 833 nM (active).
As to `CON=C(C(=O)N[C@@H]1C(=O)N2C(C(=O)O)=C(CSC(=O)c3ccco3)CS[C@H]12)c1csc(N)n1`, the Potency entry in test [1], in test [6], in test [7], in test [3] and in test [8] was “inactive” in each case.
As for `Cc1cc(=O)c2c(O)c3c(O)cc(=O)c4c3c3c(cc(O)c1c23)C(C)(C)C=4O`, the Potency in test [5] was 2.24 µM (active).
Regarding `O=C(O)CCCCN(CCc1ccccc1OCc1ccc(CCc2ccccc2)cc1)Cc1ccc(C(=O)O)cc1`, the activity (max response) in test [4] was 9.06%. The Potency entry in test [5] is “inactive”.
On the same counts, the results for `O=C(CCNNC(=O)c1ccncc1)NCc1ccccc1` are -0.798% and “inactive”.
`Cc1[nH]cnc1CN1CCc2c(c3ccccc3n2C)C1=O`: the activity (max response) in test [4] was 6.95%. Also, the Potency entry in test [5] is “inactive”.
Taken in the same sequence, the figures for `CO/N=C1\CN(c2nc3c(cc2F)c(=O)c(C(=O)O)cn3C2CC2)CC1CN` (stereo not drawn) were -3.25% and “inactive”.
In the case of `COC(=O)c1c(Cl)c(Cl)c(C(=O)OC)c(Cl)c1Cl`, in test [4], the activity (max response) is 12.2%. Moreover, in test [5], the Potency result was “inactive”.
Taken in the same sequence, the figures for `Cc1onc(-c2ccc(F)cc2)c1COc1ccc(C(=O)N2CCS(=O)(=O)CC2)cn1` were -15% and “inactive”.
Taken in the same sequence, the figures for `N[C@@H](Cc1cc(I)c(O)c(I)c1)C(=O)O` were 8.5% and “inactive”.
Regarding `Cc1ncc([N+](=O)[O-])n1CC(O)CCl` (stereo not drawn), the activity (max response) in test [4] was -4.94%. Further, the Potency result in test [5] was “inactive”.
On the same counts, the results for `CC[N+](CC)(CCNC(=O)C(=O)NCC[N+](CC)(CC)Cc1ccccc1Cl)Cc1ccccc1Cl` are -1.37% and “inactive”.
On the same counts, the results for `CCN(CC)CCOCCOC(=O)C1(c2ccccc2)CCCC1` are -3.2% and “inactive”.
For `CO[C@]12C[C@@H](COC(=O)c3cncc(Br)c3)CN(C)[C@@H]1Cc1cn(C)c3cccc2c13`, the activity (max response) in test [4] was 3.85%. Moreover, the Potency entry in test [5] is “inactive”.
Taken in the same sequence, the figures for `CCN(CCCCOC(=O)c1ccc(OC)c(OC)c1)C(C)Cc1ccc(OC)cc1` (stereo not drawn) were -18.6% and “inactive”.
On the same counts, the results for `COc1ccc(-n2cnc3cc(C(=O)N4CCCCC4)ccc32)cc1` are -10.1% and “inactive”.
For `CCN(CC)CCNC(=O)c1c(C)[nH]c(/C=C2\C(=O)Nc3ccc(F)cc32)c1C`, the Potency is 18400 nM (active) in test [4]; 13 µM (active) and 15.8 µM (active) in test [5].
As to `C/C(=C1\CCOC(=O)S1)N(C=O)Cc1cnc(C)nc1N`, the activity (max response) in test [4] was -4.19%. Further, in test [5], the Potency entry was “inactive”.
For `CC(=O)Oc1ccc(C2(c3ccc(OC(C)=O)cc3)C(=O)Nc3ccccc32)cc1`, the activity (max response) in test [4] is -6.19%. For the same compound, in test [5], the Potency entry is “inactive”.
On to `COCCNc1cc(NC(=O)N2CCCc3cc(CN4CCN(C)CC4=O)c(C=O)nc32)ncc1C#N`, for which the activity (max response) in test [4] was -2.64%. In addition, the activity change, negative = viability loss in test [5] was -1.4% [at 9.17 µM].
With `O=C1Cc2cc(C(=O)NC3C[C@H]4CC[C@@H](C3)N4S(=O)(=O)CC3CCN(CCCC(F)(F)F)CC3)c(Cl)cc2N1` (stereo partly drawn), the activity (max response) in test [4] is -5.12%. In addition, the Potency result in test [5] is “inactive”.
On the same counts, the results for `COC1=C2C[C@H](C)C[C@H](OC)[C@H](O)[C@@H](C)/C=C(/C)[C@H](OC(N)=O)[C@@H](OC)/C=C\C=C(\C)C(=O)NC(=CC1=O)C2=O` are -3.63% and “inactive”.
Taken in the same sequence, the figures for `OC(CCN1CCCCC1)(c1ccccc1)c1ccccc1` were 3.2% and “inactive”.
Regarding `COCCNCc1ccc(-c2cc3nccc(Oc4ccc(NC(=O)C5(C(=O)Nc6ccc(F)cc6)CC5)cc4F)c3s2)nc1`, the Potency in test [4] is 3550 nM (active); in test [5], 3.16 µM (active).
As to `NS(=O)(=O)c1cc2c(cc1Cl)NC(CC1CCCC1)NS2(=O)=O` (stereo not drawn), the activity (max response) in test [4] is 10.5%. In addition, in test [5], the Potency result was “inactive”.
Taken in the same sequence, the figures for `CC[C@H]1OC(=O)[C@H](C)C(=O)[C@H](C)[C@@H](O[C@H]2O[C@H](C)C[C@H](N(C)C)[C@H]2O)[C@](C)(OC)C[C@@H](C)C(=O)[C@H](C)[C@H]2N(CCCCn3cnc(-c4cccnc4)c3)C(=O)O[C@]12C` were -18.8% and “inactive”.

These data come from PubChem BioAssay (NCATS).
